Screens: PubChem, National Center for Advancing Translational Sciences (NCATS)
HP1b chromo inh – blocks HP1-beta chromodomain binding to methylated histone tails; 390,000 compounds, 0.56% hits; AlphaScreen HP1-beta / biotin-H3K9me3 peptide binding; P83916; Potency, µM (titrated, usually from 114 µM), usual class: inhibitors; also: nearly all actives have a fitted effect of over 70% in size
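AlphaScreen: HP1-beta (50 nM) preformed 30 min with biotin-H3(1-18)K9me3 peptide (50 nM) in PBS pH 7.4, 0.01% Tween-20. Compound added for 30 min at RT, then streptavidin donor/nickel chelate acceptor beads (10 ug/mL) for 30 min.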
G9a block – G9a (human) methyltransferase inhibition. 350,000 compounds, 8.8% hits. G9a H3K9 monomethylation, AlphaScreen, 2 h. AID 504332. Potency, µM (top dose mostly 102 µM), usual class: inhibitors; also: nearly all actives have a fitted effect of over 75% in size
Target sequence (Q96KQ7 913-1193 limits assumed): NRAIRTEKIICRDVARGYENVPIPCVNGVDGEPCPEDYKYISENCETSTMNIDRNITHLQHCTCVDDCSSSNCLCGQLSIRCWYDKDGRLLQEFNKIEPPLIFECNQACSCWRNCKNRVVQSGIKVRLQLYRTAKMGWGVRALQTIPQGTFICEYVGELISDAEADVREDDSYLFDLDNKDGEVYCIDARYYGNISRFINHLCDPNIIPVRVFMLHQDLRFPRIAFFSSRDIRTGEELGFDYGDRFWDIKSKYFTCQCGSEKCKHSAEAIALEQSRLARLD
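AlphaScreen detection with an anti-monomethyl H3K9 antibody quantified product after a 2 h room-temperature reaction containing 500 nM biotinylated H3K9 peptide, 20 µM SAM and 20 nM enzyme, which had been preincubated 15 min with compound.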
VDR inh – blocks the human vitamin D receptor; VDR-SRC2-3 peptide fluorescence polarization, 2 h; Potency, µM, usual class: inhibitors; 400,000 compounds, 0.93% hits; AID 504847
Target sequence (P11473 whole entry, looked up): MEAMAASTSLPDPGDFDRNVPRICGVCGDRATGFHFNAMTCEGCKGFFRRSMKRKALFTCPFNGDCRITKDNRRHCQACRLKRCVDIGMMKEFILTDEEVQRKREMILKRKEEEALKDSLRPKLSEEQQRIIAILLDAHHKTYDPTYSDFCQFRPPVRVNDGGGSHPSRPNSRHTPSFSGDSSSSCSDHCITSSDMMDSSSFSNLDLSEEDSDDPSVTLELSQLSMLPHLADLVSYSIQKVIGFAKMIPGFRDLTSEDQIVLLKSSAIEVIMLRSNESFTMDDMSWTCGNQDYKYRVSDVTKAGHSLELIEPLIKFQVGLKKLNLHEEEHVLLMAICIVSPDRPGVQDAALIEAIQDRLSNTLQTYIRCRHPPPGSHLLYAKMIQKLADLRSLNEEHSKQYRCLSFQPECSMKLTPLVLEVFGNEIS
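FP read-out; VDR + SRC2-3 coactivator peptide; 23 nl compound by pintool; 2 h RT incubation; reagents held at 4 deg C, protected from light.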
JMJD2A Tudor – blocks the human JMJD2A Tudor domain; 390,000 compounds, 4.4% hits; AlphaScreen JMJD2A-Tudor / H3K4me3 peptide binding; Potency, µM (titrated, usually from 114 µM), hits mostly inhibitors; O75164; also: nearly all actives have a fitted effect of over 50% in size
PLK1 PBD inh – PLK1 (human) polo-box domain binding inhibition. P53350. Plk1 PBD binding of FITC phosphopeptide, fluorescence polarization. Potency, µM, most hits filed as inhibitors. 360,000 compounds, 2.8% hits. AID 720504; also: series mostly up to about 57 µM; nearly all actives have a fitted effect of over 65% in size
BAZ2B inh – inhibitors of human BAZ2B bromodomain; AlphaScreen BAZ2B-H3K14Ac peptide displacement; 360,000 compounds, 4.4% hits; Q9UIF8; Potency, µM (highest dose often 114 µM), most hits filed as inhibitors; also: nearly all actives have a fitted effect of over 60% in size
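BAZ2B 50 nM plus b-H3(5-23)K14Ac 50 nM, PBS pH 7.4/0.01% Tween-20, 30 min RT; compound added (max 110 uM), 30 min RT; streptavidin donor/Ni-chelate acceptor beads 10 ug/mL final, 20 min dark; AlphaScreen read.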
A number is an active result; . = inactive; ? = inconclusive; / = no result shown; [ ] = another dose, or the depositor's remark. An excerpt weighted towards active compounds, which were near 11% of everything screened. Calls follow the shape of the dose curve; as a rule, active = well fitted curve in the direction sought with a large enough effect; inconclusive = small, poorly fitted or top-dose-only effect, or another doubt; inactive = no such curve, though single readings can be large; an effect the other way counts as inactive or inconclusive.

SMILES | HP1b chromo inh | G9a block | VDR inh | JMJD2A Tudor | PLK1 PBD inh | BAZ2B inh
CCN(CC)C(=O)CSc1n[nH]c(=S)n1N | . | / | . | .[11.4 µM] | . | .
COC(=O)c1cnc(NNS(=O)(=O)c2ccc(C(F)(F)F)cc2)nc1C(F)(F)F | . | ? | . | ? | . | .
COC(=O)c1sccc1NC(=O)CN(C)NS(=O)(=O)c1ccc(Cl)cc1 | . | . | . | . | . | .
Cn1cc(Br)c(C(=O)NNC(=O)c2ccc(Cl)cc2)n1 | . | ? | . | . | . | .
COc1ccc(NC2CCCN(C(=O)CSc3ccncc3)C2)cc1 (stereo not given) | . | 39.8µM | . | . | . | 50.1µM
CCN1CCN(C(=S)Nc2ccc3nc(N4CCN(C)CC4)cc(C)c3c2)CC1 | . | ? | . | . | . | .
CCc1ccc(/C=C2\SC(=S)N(CCCC(=O)Nc3ccccn3)C2=O)cc1 | ? | .[0.501 µM] | . | ? | . | 10µM
CCOC1(OCC)N=C(N)C2(C#N)C(c3cccc(C)c3)C12C#N (stereo not given) | . | 39.8µM | . | . | . | .
CNc1nc(-c2cccc(NS(C)(=O)=O)c2)nc2ccccc12 | / | .[0.501 µM] | 45µM | / | / | /
O=C1C(=O)N(c2ccccn2)C(c2ccc(F)cc2)/C1=C(/O)c1ccc(Br)cc1 (stereo not given) | . | .[0.501 µM] | . | . | . | .
CCOc1ccc(NC(=O)C2CCN(S(=O)(=O)c3c(C)noc3/C=C/c3c(C)cc(C)cc3C)CC2)cc1 | . | . | . | . | / | .
O=C(COc1ccc(Cl)cc1)Nc1ccc(C(=O)O)cc1NC(=O)COc1ccc(Cl)cc1 | . | . | . | . | . | 50µM
CC(NC(=O)COC(=O)C1CC2CCCC(C1)C2=O)c1ccccc1 (stereo not given) | . | .[12.7 µM] | . | . | . | .
CCN(CC)c1ccc(/C=C/C(=O)c2cccnc2)cc1 | . | . | . | ? | . | ?
Nc1ccc(Nc2nc3ccccc3[nH]2)cc1 | ? | / | . | 56µM | . | 45µM
CCOC(=O)C1(C)C=C(Nc2cccc(OC)c2)C(=O)N1c1ccccc1 (stereo not given) | . | . | . | ? | . | .
Cc1ccc(NC(=O)Cc2n[nH]c(=S)n2C)cc1 | . | ? | . | 8.9µM | . | .
CC(C)c1nc(-c2ccccc2)c(-c2ccccc2)[nH]1 | . | . | . | . | . | .
Brc1ccc(CNCCCSc2nnnn2-c2ccccc2)cc1 | . | . | . | . | / | .
COc1ccc(N2CCN(C(=O)C3CCCN(S(=O)(=O)c4ccc(F)cc4)C3)CC2)cc1 (stereo not given) | . | / | . | . | . | 39.8µM
CCn1c(SCc2cccc(Br)c2)nnc1-c1nonc1NC(C)=O | . | . | . | . | / | .
Cc1ccc(-c2nnn(CC(=O)N(Cc3ccccc3F)C(C(=O)NC3CCCC3)c3ccncc3)n2)o1 (stereo not given) | . | 25.1µM | . | . | . | .
Cc1cc(C)c(NC(=O)c2ccc(CNS(=O)(=O)c3cc(C(F)(F)F)ccc3Cl)cc2)c(C)c1 | . | . | . | . | . | .
CCOc1cccc(CNn2cnnc2)c1OCc1ccccc1Cl | . | . | . | . | . | .
Cc1cc(=O)n2[nH]c(NCc3ccc(F)cc3)nc2n1 | . | . | . | . | / | .
SMILES | HP1b chromo inh | G9a block | VDR inh | JMJD2A Tudor | PLK1 PBD inh | BAZ2B inh
COC(=O)C(NS(=O)(=O)CCl)C(C)C (stereo not given) | . | / | . | . | / | /
Cc1cc(C)c2c(=O)n(CC(=O)Nc3ccc(Cl)cc3)sc2n1 | 7.9µM | 0.089µM | 40µM | 1.1µM | 1.3µM | 40µM
Cc1ccc(C)c2[nH]c(=O)c(C(c3nnnn3Cc3ccccc3)N3CCc4ccccc4C3)cc12 (stereo not given) | . | 3.16µM | . | . | . | .
O=C(CN1CCN(Cc2ccccc2)CC1)NNC(=O)c1ccccc1 | . | ? | . | . | . | .
CSc1n[nH]c2nc3c(c(=O)n12)C1(CCCC1)Cc1ccccc1-3 | . | . | . | . | ? | .
Cc1cc(/C=C2\SC(=S)NC2=O)c(C)n1C1CC1 | . | ? | . | 45µM | . | 45µM
O=C(NC(=S)Nn1cnnc1)c1ccccc1Cl | . | 14µM | . | . | ? | ?
Cc1ccc(S(=O)(=O)Cc2ccc(C(=O)N3CCN(c4cccc(C)c4C)CC3)o2)cc1 | . | . | . | ? | . | .
CSc1ccccc1NC(=O)N1CCCC(C(=O)c2ccc3c(c2)OCO3)C1 (stereo not given) | . | / | . | . | . | .
Cc1cc(C)n2cc(CSCC(=O)O)nc2n1 | . | 44.7µM | . | . | . | ?
O=C(O)c1ccc(Cl)c(S(=O)(=O)Nc2ccc(OCc3ccccc3)cc2)c1 | . | 40µM | . | . | . | .
COc1cc(OC)c2ccc(=O)oc2c1C(CCN1CCN(c2ccccc2)CC1)c1ccc(N(C)C)cc1 (stereo not given) | ? | . | . | 22.4µM | . | 35.5µM
CC(C)[C@@H]1NC(=O)[C@@H](Cc2ccccc2)NC(=O)[C@H](CC(=O)O)NC(=O)CNC(=O)[C@H](CCCN=C(N)N)NC1=O | / | / | . | / | / | /
CC1CCCN(CCCOc2ccc([N+](=O)[O-])cc2)C1 (stereo not given) | . | 8.9µM | . | 22µM | . | ?
CCOC(=O)c1c(CN(C)C)n(C)c2c(O)c(N=NC(N)=O)c3ccc(Br)cc3c12 | . | . | ? | 35µM | 21µM | .
Fc1ccc(Nc2ncncc2-c2ccoc2)cc1 | / | .[0.501 µM] | 32µM | / | / | /
COc1ccccc1-c1noc(CCC(=O)Nc2ccc(C)cc2C)n1 | . | ? | . | . | / | .
C[C@H]1O[C@@H](n2cnc3c(N)ncnc32)C[C@@H]1OP(=O)(O)OP(=O)(O)OP(=O)(O)O | / | / | . | / | / | /
COc1ccc(N2CCN(C(c3cccs3)C(C)NC(=O)c3ccco3)CC2)cc1 (stereo not given) | . | 3.55µM | . | ? | . | ?
COc1ccc(C2CC(=O)N3CN(C4CCCCC4)CSC3=C2C#N)cc1 (stereo not given) | ? | 1.8µM | 45µM | 7.1µM | / | /
COc1ccccc1NC(=O)Nc1nc(CC(=O)Nc2cc(F)ccc2F)cs1 | . | 31.6µM | . | . | . | .
O=C(O)C1Sc2[nH]c(=O)sc2C2c3cc(Br)ccc3OC(=O)C12 (stereo not given) | ? | / | ? | . | 30µM | ?
COc1ccc(CNCc2ccc3c(c2)OCO3)c(OC)c1OC | ? | 45µM | . | 0.79µM | . | .
COc1ccc(Cc2n[nH]c(=S)n2NC(=O)Nc2ccc(Cl)c(Cl)c2)cc1 | . | ? | . | . | . | .
COc1cc(C#N)ccc1OC(=O)Cc1cc(OC)c(OC)c(OC)c1 | . | ? | . | . | . | .
O=C(c1ccco1)[C@@H]1[C@@H]2C(=O)N(c3ccc(F)cc3)C(=O)[C@@H]2C2c3ccccc3C=CN21 (stereo not given in full) | / | 3.16µM | / | / | / | ?
